Assay outcomes: PubChem BioAssay, Broad Institute
A selection: hits, their analogues and other compounds. The true share with any hit is near 6.8%.
T cruzi growth-1: T. cruzi intracellular proliferation inhibitors, primary screen, cell-based, beta-gal Tulahuen parasites, NIH3T3 host, luminescence; T. cruzi beta-gal in NIH3T3, GalScreen luminescence, 90 h; inhibition, % at 8.34 µM; actives 5.9% (n = 77,000); AID 624255, 2012;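 active = mean inhibition above about 93%, with at least 55% of replicates each passing it, limit read from the data, passing the limit was not always enough; inconclusive = only one of those two conditions holds; inactive = neither condition holds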
C diff growth: C. difficile growth inhibitors, primary screen, HTS. Clostridium difficile clinical isolate growth, OD600, 24 h; hits give low values. actives 0.25% (n = 86,000). growth activity, negative = inhibition, % at 16 µg/mL (by protocol);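 active = mean growth activity at or below -80% and every replicate also at or below -80%; inconclusive = mean at or below -80% but some replicate above -80%; inactive = mean growth activity above -80%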;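 also: 0% = DMSO wells and -100% = levofloxacin 16 µg/mL wells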
Pf Dd2 inh: P. falciparum Dd2 growth inhibitors, primary screen, SYBR Green fluorescence, single dose replicates. 72 h; hits give low values. activity change, % at 10 µM. actives 2.3% (n = 94,000); in the data active = activity change below about -80%; inconclusive = no clear call, values can overlap the other calls
T cruzi growth-2: T. cruzi intracellular proliferation inhibitors, confirmation, cell-based, NIH3T3 host, beta-gal parasite, luminescence, cherry-pick. inhibition, % at 8.35 µM. shares compounds with T cruzi growth-1. actives 72% (n = 5,600). T. cruzi beta-gal in NIH3T3, GalScreen luminescence, 90 h;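 active = mean replicate inhibition above about 95% and at least 55% of replicates individually reaching it, limit read from the data; inconclusive = only one of the two criteria is met; inactive = neither criterion is met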
T cruzi growth-3: inhibitors of intracellular T. cruzi replication, confirmation, NIH3T3 host cells, beta-gal parasites, cherry-pick, set 2; shares compounds with T cruzi growth-1; T. cruzi beta-gal in NIH3T3, GalScreen luminescence, 90 h; inhibition, % at 2.09 µM; actives 21% (n = 5,600); AID 651740, 2012;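 active = mean inhibition above about 95%, with at least 55% of replicates also reaching it, limit read from the data; inconclusive = meets just one of the two conditions; inactive = meets neither condition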;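 also: plate controls were neutral control median for no effect and positive control median for full effect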
3T3 cytotox: cytotoxicity in mouse NIH/3T3 fibroblasts, confirmation, cytotoxicity control for T. cruzi proliferation inhibitor project, cell-based, cherry-pick, single point; shares compounds with T cruzi growth-1; NIH/3T3 viability, CellTiter-Glo ATP luminescence, 90 h; cytotoxicity (signal decrease), % at 8.35 µM; actives 14% (n = 5,600); AID 651742, 2012;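 active = mean signal decrease across replicates above about 35% based on untreated-well scatter, with enough replicates individually passing, limit read from the data; inconclusive = no rule stated though some were filed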;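 also: 0% = median of neutral control wells and 100% = median of positive control wells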
3T3 cytotox 2: NIH/3T3 fibroblast cytotoxicity, confirmation, cytotoxicity control, cell-based, cherry-pick, single point, set 2 | AID 651744, 2012 | inhibition, % at 24.9 µM | shares compounds with T cruzi growth-1 | NIH/3T3 viability, CellTiter-Glo ATP luminescence, 90 h | actives 56% (n = 5,600);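 active = mean loss of cell viability signal at or above a set limit, and enough replicates individually reaching it; inconclusive = meets only the mean limit or only the replicate share; inactive = meets neither condition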;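 also: 0% = median of neutral control wells and 100% = median of positive control wells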
Numbers without * were called inactive; ? = inconclusive; nt = not tested or not shown.

SMILES | T cruzi growth-1 | C diff growth | Pf Dd2 inh | T cruzi growth-2 | T cruzi growth-3 | 3T3 cytotox | 3T3 cytotox 2
N#C[C@@H]1[C@@H](c2ccc(C#CC3CCCC3)cc2)[C@@H](CO)N1S(=O)(=O)c1ccccc1 | 99* | 1 | -30 | 102* | ? | 46* | 102*
C[C@@H]1CCCCO[C@@H](CN(C)S(=O)(=O)c2cccs2)[C@@H](C)CN([C@H](C)CO)C(=O)c2cc(NC(=O)c3ccccc3)ccc2O1 | 71 | 5 | -27 | nt | nt | nt | nt
C[C@H](O)C#Cc1ccc2c(c1)O[C@@H](CN(C)Cc1ccccn1)[C@@H](C)CN([C@H](C)CO)S2(=O)=O | 0 | 2 | -7 | nt | nt | nt | nt
CN1C(=O)c2cc(NS(=O)(=O)c3cccc(F)c3)ccc2OC[C@@H]2O[C@@H](CC(=O)NCCN3CCCCC3)CC[C@@H]21 | 0 | -11 | -2 | nt | nt | nt | nt
O=C(Nc1nccs1)[C@H]1[C@H](CO)[C@H]2Cn3c(ccc(-c4cccnc4)c3=O)[C@H]2N1CC1CCCC1 | ? | 1 | -9 | 20 | -3 | 11 | 54*
CCCNC(=O)N1[C@H](CN(C)C(C)=O)[C@@H](c2ccc(C3=CCCC3)cc2)[C@@H]1CO | ? | 0 | 4 | -9 | -21 | -2 | 2
C/C=C/c1ccc([C@@H]2[C@H]3CN(C(=O)Nc4ccc(F)cc4)CCCCN3[C@H]2CO)cc1 | ? | 31 | -11 | 112* | 74 | 33 | 106*
CCC(=O)N1[C@H](CO)[C@H](c2ccc(C3=CCCCC3)cc2)[C@@H]1CN(C)C(C)=O | nt | -4 | 24 | nt | nt | nt | nt
C[C@@H]1CN([C@@H](C)CO)C(=O)c2cccc(NC(=O)c3ccc(-c4nccs4)cc3)c2O[C@@H]1CN(C)C(=O)Nc1ccc(C(F)(F)F)cc1 | ? | nt | -70 | 108* | 91 | 26 | 98*
O=C(C[C@@H]1CC[C@H]2[C@@H](COC[C@H](O)CN2Cc2cc(F)cc(F)c2)O1)NC1CCCC1 | 20 | 7 | -5 | nt | nt | nt | nt
C[C@H](CO)N1C[C@H](C)[C@@H](CN(C)Cc2ccc(Cl)c(Cl)c2)Oc2ccc(NS(C)(=O)=O)cc2C1=O | 15 | -4 | -51 | nt | nt | nt | nt
C[C@@H]1CN([C@@H](C)CO)C(=O)c2cc(NC(=O)c3ccccc3)ccc2O[C@@H](C)CCCCO[C@@H]1CN(C)C(=O)Nc1ccc(C(F)(F)F)cc1 | ? | -10 | -87* | 104* | 101* | 34 | 80*
O=C(O)C[C@@H]1C[C@@H]2c3cc(NC(=O)C4CCC4)ccc3O[C@@H]2[C@H](CO)O1 | nt | -4 | 17 | nt | nt | nt | nt
C[C@@H]1CN([C@@H](C)CO)C(=O)Cc2cc(NS(=O)(=O)c3cccs3)ccc2O[C@@H]1CN(C)C | -20 | -8 | 8 | nt | nt | nt | nt
CC(=O)N(C)C[C@@H]1Oc2ncc(C#CCC3CCCC3)cc2C(=O)N([C@@H](C)CO)C[C@H]1C | 31 | -6 | -9 | nt | nt | nt | nt
COc1ccc(S(=O)(=O)N2CCCCN3[C@H](CO)[C@@H](c4ccc(-c5cccnc5)cc4)[C@@H]3C2)cc1 | 109* | -17 | -16 | ? | 41 | 17 | 37*
Cc1cccc(-c2ccc([C@@H]3[C@H](CO)N4CCCCN(Cc5cncnc5)C[C@@H]34)cc2)c1 | 86 | 0 | -27 | nt | nt | nt | nt
C[C@H]1CN([C@@H](C)CO)C(=O)c2cc(NC(=O)Nc3cccc4ccccc34)ccc2O[C@H]1CN(C)Cc1ccc(-c2ccccc2)cc1 | 81 | 4 | -12 | nt | nt | nt | nt
CCCC#Cc1ccc2c(c1)O[C@@H](CN(C)Cc1cncnc1)[C@H](C)CN([C@@H](C)CO)S2(=O)=O | 48 | 8 | -62 | nt | nt | nt | nt
CNC(=O)C[C@H]1CC[C@@H]2[C@H](COc3ccc(NC(=O)NCc4ccccc4)cc3C(=O)N2C)O1 | 15 | 7 | 0 | nt | nt | nt | nt
OC[C@H]1[C@H](c2ccc(-c3cccnc3)cc2)[C@@H]2CN(Cc3ccccn3)CCCCN12 | ? | 4 | -13 | 106* | 68 | -9 | -3
C[C@@H]1CN([C@H](C)CO)C(=O)c2cccc(NC(=O)Nc3ccc(C(F)(F)F)cc3)c2O[C@@H]1CN(C)Cc1ccccc1 | 34 | 17 | -15 | nt | nt | nt | nt
CNC[C@@H]1OCCCC[C@H](C)Oc2ccc(NC(=O)Nc3cccc4ccccc34)cc2C(=O)N([C@@H](C)CO)C[C@H]1C | 58 | 2 | -3 | nt | nt | nt | nt
COc1ccc(S(=O)(=O)N(C)C[C@H]2OCCCC[C@H](C)Oc3ccc(NS(=O)(=O)c4ccc(C)cc4)cc3C(=O)N([C@H](C)CO)C[C@H]2C)cc1 | ? | -1 | -83* | 107* | 93 | -7 | 12
CO[C@@H](CN(C)C(=O)C1CCOCC1)[C@@H](C)CN([C@H](C)CO)S(=O)(=O)c1ccccc1 | 22 | nt | -23 | nt | nt | nt | nt
SMILES | T cruzi growth-1 | C diff growth | Pf Dd2 inh | T cruzi growth-2 | T cruzi growth-3 | 3T3 cytotox | 3T3 cytotox 2
O=C(N[C@H]1CC[C@@H](CCn2cc(C3(O)CCCC3)nn2)O[C@@H]1CO)c1ccccc1F | -30 | nt | 2 | nt | nt | nt | nt
CCC(=O)N1[C@H](CO)[C@H]2c3ccccc3N(C(=O)c3ccc4c(c3)OCO4)C[C@H]21 | 2 | 1 | 15 | nt | nt | nt | nt
C/C=C/c1ccc2c(c1)O[C@H](CN(C)C(=O)Nc1cc(F)ccc1F)[C@@H](C)CN([C@H](C)CO)S2(=O)=O | 28 | 9 | -33 | nt | nt | nt | nt
COc1ccc(S(=O)(=O)Nc2ccc3c(c2)C(=O)N([C@@H](C)CO)C[C@@H](C)[C@@H](CN(C)S(=O)(=O)c2ccccc2)OCCCC[C@@H](C)O3)cc1 | nt | -6 | -60 | nt | nt | nt | nt
CCCC#Cc1ccc2c(c1)O[C@@H](CN(C)Cc1cccnc1)[C@H](C)CN([C@@H](C)CO)S2(=O)=O | 122* | 5 | -39 | 99* | 93 | 55* | 107*
Cc1ccc(S(=O)(=O)N(C)C[C@H]2OCCCC[C@H](C)Oc3ccc(NS(C)(=O)=O)cc3C(=O)N([C@H](C)CO)C[C@@H]2C)cc1 | 42 | -4 | -19 | nt | nt | nt | nt
CS(=O)(=O)N1CC(=O)N2[C@H](CO)[C@H](c3ccc(C#Cc4ccc(F)cc4)cc3)[C@@H]2C1 | nt | -5 | -38 | nt | nt | nt | nt
CC(C)NC(=O)N(C)C[C@@H]1Oc2cc(-c3cncnc3)ccc2S(=O)(=O)N([C@@H](C)CO)C[C@@H]1C | -3 | 2 | -29 | nt | nt | nt | nt
C[C@H](CO)N1C[C@H](C)[C@H](CN(C)Cc2ccc(C(F)(F)F)cc2)OCCCC[C@H](C)Oc2ccc(NS(C)(=O)=O)cc2C1=O | -59 | 11 | -10 | nt | nt | nt | nt
COc1ccc(S(=O)(=O)N2CCC3(CC2)CN(Cc2ccccc2OC)[C@@H](CO)c2[nH]c4cc(OC)ccc4c23)cc1 | nt | 1 | -63 | nt | nt | nt | nt
